# From PubChem BioAssay
# Assay: probe aLefty1 binding on compound microarray – biochemical, small-molecule microarray, 635/667 nm fluorescence, primary screen (AID 1153);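 note: score merges spot fluorescence with signal-to-noise ratio from the scanned slide images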
# Conditions: higher = more signal
row,Structure (SMILES),composite z-score
1,N#Cc1ccc(NN2C(C(O)C3CC=CCC3)C=CC3C(=O)N(c4ccccc4)C(=O)C32)cc1 (stereo not drawn),0.364
2,C=C(C)[C@@H]1CC=C(C(O)C2C=CC3C(=O)N(c4ccccc4)C(=O)C3N2Nc2ccc([N+](=O)[O-])cc2)CC1 (stereo partly drawn),0.37
3,COc1ccc([Si](C)(C)[C@H]2[C@H](CCO)O[C@@]3(C(=O)N(Cc4cccc(N(C=O)c5ccccc5)c4)c4ccccc43)[C@@H]2C)cc1,-0.339
4,CCCCC(O)C1C=CC2C(=O)N(c3ccccc3)C(=O)C2N1Nc1ccc([N+](=O)[O-])cc1 (stereo not drawn),0.683
5,COc1ccc([Si](C)(C)[C@@H]2[C@@H](CC(=O)N3CCC[C@H]3CO)O[C@]3(C(=O)N(Cc4ccc(N5CCOC5=O)cc4)c4ccccc43)[C@H]2C)cc1,-0.0099
6,CC(C)NC(=O)[C@@H]1c2ccccc2C(=O)N(Cc2ccccc2C(F)(F)F)[C@H]1c1ccc(CO)cc1,-0.556
7,CCCCCC1=C2CNC(Cc3ccccc3)(C(=O)OC)C=C2C(C)C1=O (stereo not drawn),0.568
8,CN(C)c1ccc(C(O)C2C=CC3C(=O)N(Cc4ccccc4)C(=O)C3N2n2cnnc2)cc1 (stereo not drawn),-0.115
9,O=C(NCC(O)CO)[C@@]1(CCS(=O)(=O)c2ccccc2)N=C(c2ccc(OCCCO)cc2)O[C@H]1c1ccccc1 (stereo partly drawn),0.419
10,COCCCNC(=O)[C@@H]1c2ccccc2C(=O)N(Cc2ccc(OC(F)(F)F)cc2)[C@H]1c1ccc(CO)cc1,0.0271
11,Cc1ccc(F)cc1S(=O)(=O)N[C@H]1CCN(Cc2ccc(OC(C)C)cc2)C1,-0.241
12,CC1CC/C=C\[C@H]2OC34C=CCN(c5ccc(Cl)cc5)C(=O)[C@H]3N(CCCCCCO)C(=O)[C@]4(C)C2C(=O)O1 (stereo partly drawn),0.0999
13,O=C1C2C=CC(C(O)c3c(F)cccc3Cl)N(Nc3ccc([N+](=O)[O-])cc3)C2C(=O)N1c1ccccc1 (stereo not drawn),0.218
14,[N-]=[N+]=Nc1ccccc1[C@@H]1OC(c2ccc(OCCCO)cc2)=N[C@]1(CCS(=O)(=O)c1ccccc1)C(=O)NCC(O)CO (stereo partly drawn),0.165
15,C=CC[C@@]1(C(=O)OC)N=C(c2ccc(OCCCO)cc2)O[C@@H]1c1ccccc1N=[N+]=[N-],0.398
16,COC(=O)[C@@]1(Cc2ccc(OC)cc2)[C@H]2c3cc(C(=O)N4CCCC4)n(CCn4cc([N+](=O)[O-])nc4C)c3C[C@H]2CN1C(=O)c1ccccc1,2.16
17,CN1C(=O)C2C(C3CC3)C=C3CN(Cc4cccc(Cl)c4)[C@@H]([C@@H](O)Cc4ccccc4)C3C2C1=O (stereo partly drawn),0.2
18,COc1ccccc1CN1C(=O)c2ccccc2[C@](Cc2ccccc2I)(C(=O)NCC(C)C)[C@@H]1c1ccc(CO)cc1,0.19
